Source: PubChem
A selection: hits, their analogues and other compounds. The true share with any hit is near 7.5%.
Rab9 prom act – Rab9 promoter activation. Huh7 Rab9 promoter-luciferase reporter, luminescence, 24 h. Potency, µM (top dose mostly 9.22 µM), for inactives: top-dose activation, negative = inhibition, most hits filed as activators. 320,000 compounds, 2.8% hits; further: % of control where 0% means no effect; nearly all actives have a fitted effect of over 60% in size
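Quantitative HTS format; Huh7 Rab9-luciferase reporter cells (1500/well) receive compound 2 h post-plating, incubate 24 h at 37 °C, then get luciferase reagent for 10 min before luminescence reading.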
Luc counter – blocks Kinase-Glo luciferase, a counter-screen artifact; Q27757; Kinase-Glo luciferase, ATP luminescence, 8 min; Potency, µM (doses to about 38.3 µM), for the others: at the top dose activity change, negative = inhibition, hits mostly inhibitors; 200,000 compounds, 0.28% hits; AID 1379; further: on the % scale 0 is the no-effect control and ±100 the full control effect; nearly all actives have a fitted effect of over 60% in size
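Luminescence was the read-out, taken after 8-minute incubation at ambient temperature. Luciferase turned over luciferin with 10 uM ATP in imidazole pH 7.2 buffer containing KCl, MgCl2, Tween 20 and BSA.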
ELG1 genotox – induces genotoxicity in HEK293T cells with luciferase-tagged ELG1; HEK293T ELG1-luciferase reporter, luminescence, 16 h; Potency, µM (doses to about 46 µM), without a hit: at the top dose activity change, positive = activation, hits mostly activators; 330,000 compounds, 1.3% hits; further: % of control where 0% means no effect; nearly all actives have a fitted effect of over 60% in size
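Screening used a luciferase reporter fused to human ELG1 in HEK293T cells. Luminescence was read on a CCD plate imager after 16 hr exposure and 30 min ONE-Glo incubation.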
FLuc counter – inhibits or activates purified firefly luciferase, miR-21 counter-screen; P08659; purified FLuc, Km substrates, luminescence inhibition; Potency, µM (highest dose often 57.5 µM), for inactives: top-dose activity change, negative = inhibition, most hits filed as inhibitors; 360,000 compounds, 6.9% hits;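 further: plate controls were vehicle for no effect and reference inhibitor for full effect; nearly all actives have a fitted effect of over 55% in size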
Target sequence (P08659 whole entry, looked up): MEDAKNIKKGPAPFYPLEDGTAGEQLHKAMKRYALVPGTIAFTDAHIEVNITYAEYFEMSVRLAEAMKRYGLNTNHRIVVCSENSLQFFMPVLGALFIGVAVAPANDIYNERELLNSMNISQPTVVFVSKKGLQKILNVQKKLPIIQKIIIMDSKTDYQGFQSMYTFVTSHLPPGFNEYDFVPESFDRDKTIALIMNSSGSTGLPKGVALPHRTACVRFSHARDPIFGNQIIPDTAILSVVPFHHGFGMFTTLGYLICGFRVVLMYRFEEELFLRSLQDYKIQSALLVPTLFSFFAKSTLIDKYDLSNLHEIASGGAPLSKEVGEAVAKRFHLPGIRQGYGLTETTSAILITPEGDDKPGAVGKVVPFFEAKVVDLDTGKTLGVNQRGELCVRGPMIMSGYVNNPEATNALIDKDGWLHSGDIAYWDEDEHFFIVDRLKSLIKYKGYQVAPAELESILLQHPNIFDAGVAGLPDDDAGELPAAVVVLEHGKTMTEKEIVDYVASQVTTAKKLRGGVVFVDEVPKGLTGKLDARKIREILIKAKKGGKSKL
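Purified P. pyralis luciferase, 10 nM final, with Km-level 10 uM D-luciferin and 10 uM ATP in 50 mM Tris acetate pH 7.5, 10 mM Mg acetate, 0.01% Tween-20, 0.05% BSA; 6-point qHTS titration about 60 µM downward; luminescence read.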
SMN2 splice up – enhancers of SMN2 splice variant expression; HEK293 SMN2-luciferase splicing reporter, luminescence, 30-36 h; Potency, µM (doses to about 46.1 µM), for inactives: at the highest dose activity change, positive = activation, hits mostly activators; 210,000 compounds, 2.8% hits; AID 1458; further: % of control where 0% means no effect; nearly all actives have a fitted effect of over 55% in size
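HEK293 cells carry an SMN2 […]–luciferase reporter in which exon 7 inclusion puts luciferase in frame. Cells were plated 10-12 h before compound addition, then incubated 30-36 h at 37C. ONE-Glo luminescence was read; sodium butyrate at 4.5 mM final served as control.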
NPC1 promoter act – activates the NPC1 promoter; Huh7 NPC1 promoter luciferase reporter, 24 h; Potency, µM (doses to about 9.22 µM), for the others: top-dose activation, most hits filed as activators; 320,000 compounds, 2.4% hits; AID 485313; further: % of control where 0% means no effect; nearly all actives have a fitted effect of over 60% in size
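Huh7 reporter cells (NPC1 promoter driving luciferase) are dosed with compound for 24 h at 37 °C, 5% CO2; luciferase detection reagent is then added and luminescence measured after 10 min at ambient temperature.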
* = called active by the depositor; ? = inconclusive; . = no result given; [ ] = remark or other dose. The call rests on the fitted dose curve; in most records, active means well fitted curve in the direction sought with a large enough effect; inconclusive means small, poorly fitted or top-dose-only effect, or another doubt; inactive means no such curve, though single readings can be large; an effect the other way counts as inactive or inconclusive. Potency means the concentration at half of the fitted maximal effect.

SMILES	Rab9 prom act	Luc counter	ELG1 genotox	FLuc counter	SMN2 splice up	NPC1 promoter act
CN(C)c1ccc(NC(=S)NCC2CCCO2)cc1 (stereo not drawn)	23.0%	-2.8%	?	?	12.6µM*	17.4%
C/C(=N\Nc1ccc(Cl)c(C(=O)O)c1)c1cccc2ccccc12	16.1%	.	26.8%	?	.	3.8%
COCc1cc(C)nc2oc(C(=O)c3ccccc3)c(N)c12	3.4%	-2.8%	4.4%	16.9µM*	9.7%	-1.3%
O=[N+]([O-])c1ccc(/C=N/Nc2nc3ccccc3o2)cc1	2µM*	.	?	-21.3%	.	2µM*
CCCCCOC(=O)NCC(O)c1ccccc1 (stereo not drawn)	4.47µM*	-9.2%	?	13.5µM*	?	2.51µM*
CC1CCCC(C)N1C(=O)COC(=O)CNC(=O)c1ccccc1 (stereo not drawn)	-0.2%	.	3.4%	2.8%	.	-2.0%
COc1ccc(Cl)cc1C(=O)O/N=C(\N)c1ccc(Cl)cc1	-3.2%	5.1%	11.2%	16.9µM*	10.3%	1.2%
Cc1ccc(/C=N/Nc2cccc3cccnc23)c(O)c1	?	.	?	1.51µM*	.	3.98µM*
CCCCOC(=O)c1ccc(Nc2nc3ccc(C(=O)c4ccccc4)cc3n3cnnc23)cc1	.	.	.	0.3%	.	.
COc1ccc(Nc2n[nH]c(C)c2[N+](=O)[O-])cc1	3.55µM*	-2.7%	?	?	28.9%	22.3%
Cc1ccc(C(C(=O)NC2CCCCC2)N(Cc2cccnc2)C(=O)C2COc3ccccc3O2)o1 (stereo not drawn)	1.26µM*	-7.9%	-5.8%	9.0%	17.5%	?
CC(=O)N/C(N)=N/c1nc2cc(C)ccc2o1	0.794µM*	.	9.2µM*	5.36µM*	.	1.41µM*
Clc1cnc(N/N=C/c2cccs2)c(Cl)c1	3.98µM*	-8.1%	?	9.53µM*	?	2.24µM*
CCOC(=O)C1CCCN(C(=O)C2CCN(S(=O)(=O)c3c(C)noc3/C=C/c3ccc(C)cc3)CC2)C1 (stereo not drawn)	.	.	.	-1.7%	.	.
CC(C(=O)O)N1C(=O)C2C3c4ccccc4C(c4ccccc43)[C@@H]2C1=O (stereo partly drawn)	-4.2%	.	-3.0%	-0.2%	.	-0.4%
CCOc1ccc(NC(=O)CSc2nnc3scc(-c4ccc(Cl)cc4)n23)cc1	.	.	.	1.5%	-2.0%	.
CC(C)(C)c1ccc(OCCC(=O)OCC(=O)NC2CC2)cc1	-8.2%	.	-0.6%	15.1µM*	.	-3.8%
Cn1nnc2ccccc2c1=O	-4.6%	1.4%	8.6%	-1.8%	-1.3%	-2.8%
O=C(NCc1ccccc1)C(c1ccco1)N(C(=O)c1ccccn1)c1ccccc1 (stereo not drawn)	-1.2%	.	-10.6%	1.7%	.	-4.3%
Cc1c(OC(C)C(=O)NCc2ccccn2)ccc2c3c(c(=O)oc12)CCCC3 (stereo not drawn)	1.0%	.	-21.5%	-3.0%	.	-0.3%
COc1ccc(CNC(=O)COC(=O)c2ccc3c(c2)OCCO3)cc1	-10.0%	-3.4%	3.1%	-0.5%	6.6%	5.7%
NC(=O)c1ccccc1NS(=O)(=O)Cc1ccc(Cl)cc1	-2.4%	1.2%	-0.6%	-0.2%	16.8%	-1.4%
Cc1cc(Oc2ccccc2)nc2ccc(O)cc12	-0.1%	0.2%	5.4%	-18.1%	-12.2%	-0.2%
O=C(Nc1cccc(-c2nc3ncccc3o2)c1)c1cc2ccccc2o1	?	4.4%	-2.0%	8.49µM*	1.3%	?
CCOC(=O)c1cc(C(=O)OCC)cc(-n2cc(O)c(C(=O)OCC)n2)c1	0.2%	-1.4%	0.4%	-0.8%	-0.1%	0.2%
SMILES	Rab9 prom act	Luc counter	ELG1 genotox	FLuc counter	SMN2 splice up	NPC1 promoter act
CN(CC(=O)N1CCCCCC1)S(=O)(=O)c1ccccc1	?	.	?	?	.	3.16µM*
COc1ccc(NC(=O)CN(C)C(=O)c2cc(-c3ccc(OC)cc3)nc3ccccc23)cc1	12.8%	.	-27.0%	8.49µM*	.	10.3%
O=C(NCCc1csc2nc(-c3ccccc3F)nn12)c1ccco1	.	.	.	-7.2%	.	.
CCOc1ncccc1C(=O)OCC(=O)c1cc(C)n(Cc2ccco2)c1C	0.501µM*	-15.0%	6.51µM*	0.849µM*	13.1%	0.355µM*
c1ccc2c(c1)oc1c(Nc3ccc(CN4CCOCC4)cc3)ncnc12	?	1.4%	2.06µM*	8.49µM*	-91.6%	2.24µM*
Cc1ccc(-c2cc(C(=O)O)c3ccccc3n2)c(C)c1	-0.2%	.	6.6%	7.57µM*	.	16.6%
CC(=O)Nc1ccc(S(=O)(=O)NC2(C(F)(F)F)C(=O)Nc3c2c(=O)[nH]c(=O)n3-c2ccc(C)c(C)c2)cc1 (stereo not drawn)	.	.	.	-12.2%	0.4%	.
Cc1c(O)ccc(/C=N/Nc2nc(-c3cccnc3)nc3ccccc23)c1O	24.7%	.	11.5%	3.38µM*	.	18.4%
Cc1cc(C)c2c(=O)[nH]c(SCC(=O)c3ccc(F)c(C)c3)nc2n1	-3.5%	-1.2%	0.5%	?	.	0.8%
Cc1nnc(NC(=O)c2ccc3c(c2)C(=O)N(CC2CCCO2)C3=O)s1 (stereo not drawn)	1.7%	0.6%	7.0%	5.36µM*	-2.8%	-1.9%
CN(C)c1ccc(/C=C(/NC(=O)c2ccccc2)C(=O)N2CCCC2)cc1	-1.1%	.	-1.6%	16.9µM*	.	-0.4%
O=C(NCc1ccc(Cl)cc1)C1(c2cccs2)CCOCC1	.	.	.	1.7%	.	.
Cc1ccc(C2=N/C(=C\N(C)C)C(=O)O2)cc1	?	-0.6%	14.6µM*	15.1µM*	15.8%	?
COc1cccc(/C=N/Nc2ccc(S(=O)(=O)O)cc2)c1O	-0.5%	?	1.8%	?	-4.9%	-8.1%
CCN1/C(=C/C=C/C=C/c2sc3ccccc3[n+]2CC)Sc2ccccc21	-32.0%	?	-8.4%	15.1µM*	-90.2%	-37.6%
O=C(COC(=O)c1cccs1)c1ccc2c(c1)OCCO2	0.316µM*	2.51µM*	10.3µM*	0.0757µM*	-9.9%	1.58µM*
CCCN(CCC)C(=O)c1nn(C)c2c1CSc1ccccc1-2	.	.	.	-1.6%	.	.
Cc1cccc(N2CCN(C(=O)CCc3nnc4n(CC(C)C)c(=O)c5ccccc5n34)CC2)c1C	.	.	.	-13.3%	-6.1%	.
COc1cccc(N2CCN(C(=O)c3ccc4c(Cl)c5c(nc4c3)CCCC5)CC2)c1	.	.	.	-6.1%	-0.4%	.
CCn1c(C)nc2cc(C(=O)NNC(=O)Nc3ccc(Cl)cc3)ccc21	1.41µM*	-2.5%	-2.9%	-3.0%	3.3%	?
C/C(Cn1nnc([N+](=O)[O-])n1)=N\NC(=O)c1ccc(O)cc1O	-7.3%	1.9%	-8.8%	?	-15.9%	6.7%
COc1ccccc1CNC(=O)c1cnc2sc(N3CCOCC3)nn2c1=O	.	.	.	-0.7%	.	.
COc1ccc(-c2cn3cccc(C)c3n2)cc1F	2.51µM*	?	4.61µM*	6.01µM*	5.62µM*	?
Cc1ccc(-c2nc(N/N=C/c3ccncc3)c3ccccc3n2)cc1	2µM*	2.24µM*	?	0.0757µM*	-24.2%	?
Cc1ccc(-c2nn(-c3ccccc3)cc2CO)o1	?	0.7%	?	12µM*	8.91µM*	?
COc1ccc(-c2cc(C(F)(F)F)n3ncc(-c4ccccc4)c3n2)cc1	.	.	.	-2.7%	0.4%	.
CN(C)C(=O)[C@H]1C[C@H]1[C@@H](O)[C@H](CO)NC(=O)[C@H](Cc1ccccc1)NC(=O)OC(C)(C)C	-1.9%	.	0.2%	1.6%	.	-0.8%
O=c1c2ccccc2[nH]c(=S)n1-c1cccc(S(=O)(=O)N2CCCC2)c1	-1.2%	.	5.2%	2.7%	.	-0.3%
